Screens from PubChem.
An excerpt weighted towards active compounds, which were near 5.7% of everything screened.
ssDAF-12 act = S. stercoralis DAF-12 activation, primary screen; HEK293 ssDAF-12/GRIP1 lit1-tk-luc reporter, luminescence; % of 3 µM dafachronic acid response; activation, % at 6.8 µM; 1% of 370,000 active; AID 652126;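 active = activation above the mean over all tested compounds plus 3 SD, cut at about 0.9% in these data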;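 note: 0% = DMSO-only wells and 100% = 3 µM delta7-dafachronic acid wells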
hcDAF-12 act = activates DAF-12 receptor from parasite H. contortus; HEK293 hcDAF-12 lit1-tk-luc reporter, luminescence; 0% DMSO, 100% Δ7-dafachronic acid; activation, % at 6.8 µM; 1.4% of 370,000 active; AID 652067;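 active = activation above the mean of all tested compounds plus 3 SD, cut at about 5.5% in these data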;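 note: 100% = response to 3 µM Δ7-dafachronic acid high control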
AHR activator = activators of human aryl hydrocarbon receptor | P35869 | AHR-responsive luciferase reporter cells, luminescence | activation, % at 5 µM | 2.5% of 320,000 active; in the data active = activation above about 47%;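 note: 0% = vehicle wells and 100% = reference agonist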
Target sequence (P35869 whole entry, looked up): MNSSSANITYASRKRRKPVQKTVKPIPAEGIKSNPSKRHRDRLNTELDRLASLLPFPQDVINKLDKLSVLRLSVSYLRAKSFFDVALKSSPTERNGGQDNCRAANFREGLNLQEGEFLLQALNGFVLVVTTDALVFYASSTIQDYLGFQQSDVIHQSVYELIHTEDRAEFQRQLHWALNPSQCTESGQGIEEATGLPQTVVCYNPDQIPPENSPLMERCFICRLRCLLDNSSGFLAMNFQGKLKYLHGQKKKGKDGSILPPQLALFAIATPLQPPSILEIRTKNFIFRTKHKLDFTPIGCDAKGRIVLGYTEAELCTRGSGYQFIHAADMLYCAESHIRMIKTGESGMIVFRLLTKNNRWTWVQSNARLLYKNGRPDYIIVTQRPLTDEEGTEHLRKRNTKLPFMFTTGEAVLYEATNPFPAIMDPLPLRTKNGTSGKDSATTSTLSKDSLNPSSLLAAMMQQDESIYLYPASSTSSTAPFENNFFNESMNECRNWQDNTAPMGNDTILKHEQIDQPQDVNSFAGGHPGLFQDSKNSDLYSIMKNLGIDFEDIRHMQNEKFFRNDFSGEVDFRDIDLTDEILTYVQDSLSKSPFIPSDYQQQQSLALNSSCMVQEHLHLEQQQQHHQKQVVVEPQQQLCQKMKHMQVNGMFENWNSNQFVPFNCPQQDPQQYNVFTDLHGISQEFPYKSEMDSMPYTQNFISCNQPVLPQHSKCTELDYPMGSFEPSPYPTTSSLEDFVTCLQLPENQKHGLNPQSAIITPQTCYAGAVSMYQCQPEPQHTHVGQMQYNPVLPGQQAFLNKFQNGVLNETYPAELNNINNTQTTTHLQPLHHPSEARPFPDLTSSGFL
DAX1 inh-1 = inhibitors of DAX1 repression of SF-1 activated StAR promoter; HEK293T StAR-luciferase reporter, SF-1/DAX-1 repression relief; inhibition, % at 6.8 µM; 1.1% of 370,000 active; AID 652010;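 active = inhibition above the mean over all tested compounds plus 3 SD, cut at about 3.6% in these data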;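 note: 0% = DAX-1 cells with DMSO and 100% = cells lacking DAX-1 with DMSO; higher inhibition means more luminescence from relief of DAX-1 repression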
DAX1 inh-2 = NR0B1 (DAX1) inhibition. P51843. HEK293 Gal4-DAX1 luciferase reporter, luminescence. inhibition, % at 6.75 µM. 0.99% of 340,000 active. AID 504766;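 active = inhibition above the mean over all tested compounds plus 3 SD, cut at about 4.2% in these data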;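 note: 0% = DAX1-transfected cells with DMSO and 100% = empty-vector control cells with DMSO; inhibition shows as a rise in luminescence from relieved DAX1 repression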
hgDAF-12 ag = activates the H. glycines DAF-12 receptor ligand-binding domain; AID 687014; HEK293 GAL4-hgDAF12 UAS-luciferase reporter, agonist luminescence; normalized to butyrate control; 1.8% of 370,000 active; activation, % at 6.8 µM;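 active = activation above a cutoff set at the mean of all screened compounds plus 3 SD, cut at about 10% in these data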;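 note: 0% = DMSO wells and 100% = sodium butyrate wells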
Active calls of the source: *; . = no result shown.

SMILES	ssDAF-12 act	hcDAF-12 act	AHR activator	DAX1 inh-1	DAX1 inh-2	hgDAF-12 ag
COc1cccc(NC(=O)COC(=O)c2ccc3c(c2)OCCO3)c1	-1	-1	.	0	3	2
CCCCOc1ccc(N(CC(=O)NC2CCCCC2)C(=O)c2snc(C(N)=O)c2N)cc1	-1	-1	0	0	2	0
CC1=Nc2ccccc2/C1=C/c1sc(=N)n(-c2nccs2)c1O	.	.	73*	.	-2	.
CC(C)C(=O)NNC(=O)c1csc(CS(=O)(=O)c2ccc(Cl)cc2)n1	0	0	1	0	0	-2
Cc1ccc(C(NC(=O)CN2C(=O)NC3(CCCC3)C2=O)c2ccccc2)cc1 (centres undefined)	-2	0	-1	0	3	-1
COc1ccc(OC)c(NC(=O)CSc2nncc(=O)n2N)c1	0.9*	-1	7	1	0	-1
O=C(NCc1ccccc1)C(c1ccccc1)n1c(=O)c(-c2cc3ccccc3[nH]2)nc2ccccc21 (centres undefined)	0	4	.	2	.	4
O=C(NC1CCCCC1)c1ccccc1NC(=O)C1CC1	-1	-1	8	-1	-1	-2
FC(F)(F)c1ccc(-c2nnc(-c3ccccn3)c(-c3ccccn3)n2)nc1	-2	-1	20	0	0	0
CN1CCc2c(sc(NC(=O)C3CCCN3S(=O)(=O)c3ccc(Cl)s3)c2C(N)=O)C1 (centres undefined)	-1	2	0	1	1	2
CCc1nc2c(c(=O)c3ccccc3n2C)c(=O)n1CCc1ccc(OC)cc1	.	.	41	.	.	.
CN1CCN(c2ccccc2NC(=O)c2ccc(-c3cccc(Cl)c3)o2)CC1	0	3	61*	-2	0	1
O=C1NN(c2ccc(F)cc2)C(=O)/C1=C/c1cccs1	-1	-1	1	0	0	5
O=C(Nc1nccs1)c1ccc(N2C(=O)[C@@H]3[C@H](C2=O)[C@H]2C=C[C@@H]3C2)cc1	-1	2	7	3	4.5*	12*
COc1ccc(NC(=O)C23CC4CC(C2)CC(n2cnc(Br)n2)(C4)C3)cc1Cl	0	0	51*	0	1	0
CCCc1cc(C(=O)Nc2cc(Cl)ccc2O)no1	0	5.6*	-6	1	3	11*
COc1ccccc1/C=C/C=N/NC(=O)c1ccccn1	0	1	13	4.1*	4	13*
CC(C)C[C@H]1COc2cccc(N3CCC[C@H]3CO)c2S(=O)(=O)N1	-1	-1	.	1	.	0
O=C(Nc1ccc2c(c1)OCO2)c1cncc(Br)c1	-1	1	93*	1	2	11*
CC(Sc1nnc(Nc2ccccc2)s1)C(=O)Nc1nc(-c2ccccc2)cs1 (centres undefined)	-1	3	13	1	5.0*	0
CCC(CC)c1nnc(NC(=O)c2cc(-c3ccccc3)nc3ccccc23)s1	-2	-1	2	0	0	1
CCc1ccc(NC(=O)c2cc(CC(C)C)on2)cc1	0	2	3	1	5.1*	8
N/C(=N\OC(=O)/C=C/c1ccccc1Cl)c1cccnc1	0	4	14	2	.	7
Cc1cc2cc(CNC(=O)NC3CCCCC3)ccc2[nH]1	-2	-1	57*	1	-2	1
O=C(/C=C/c1ccccc1)NC1CC2CCC1C2 (centres undefined)	-1	1	23	1	0	7
SMILES	ssDAF-12 act	hcDAF-12 act	AHR activator	DAX1 inh-1	DAX1 inh-2	hgDAF-12 ag
O=C(/C=C/c1ccccc1F)c1cccc([N+](=O)[O-])c1	-1	4	58*	0	-1	1
CC(C)CC(C)NNC(=O)c1cc2ccccc2[nH]1 (centres undefined)	-2	1	14	0	1	8
COc1ccc(NC(=O)CSc2nnnn2-c2ccccc2OC)c(OC)c1	-1	-1	2	-1	-3	0
CCc1sc(C(=O)Nc2ccc3c(c2)OCCO3)cc1Br	0	2	-2	7.1*	1	11*
CCSc1ccc(-c2cccc([N+](=O)[O-])c2)nn1	0	6.2*	4	2	0	13*
O=C(NNC(=O)c1cc(Cl)nc2ccccc12)c1ccccc1F	1.1*	2	8	1	-2	-1
CCc1nc2c(OCc3cc(Cl)cc(Cl)c3)cccn2c1N(C)C(=O)c1ccc(OC)cc1	-1	-1	.	0	.	-4
O=[N+]([O-])c1ccc(C2=NN(c3ccccc3)C(c3ccco3)C2)cc1 (centres undefined)	0	0	.	0	6.4*	4
Cc1cccc(C(=O)OCC(=O)NCC2COc3ccccc3O2)c1 (centres undefined)	-1	3	-1	4.3*	0	-2
CCOC(=O)c1sc2nc3c(SCCC(=O)O)cc(C(=O)c4cc(OC)ccc4O)cn3c(=O)c2c1C	-1	-1	.	-1	-1	5
Cc1cc(Cl)ccc1NC(=O)/N=C1/NC(=O)CS1	1.1*	1	.	1	.	-1
O=c1c2ccccc2[nH]c(=S)n1CCN1CCCCC1	-1	-1	11	0	1	0
Cn1c(C2CC(=O)N(Cc3ccccc3)C2)nc2ccccc21 (centres undefined)	1.1*	-2	4	0	2	1
Fc1ccc(NC(=S)Nc2cc(-c3ccccc3)[nH]n2)cc1Cl	-3	-1	53*	-2	0	-10
Cc1cc(C)cc(NC(=O)CCc2nc3sc4c(c3c(=O)[nH]2)CCCC4)c1	-1	4	59*	3	1	9
Cc1cc(OC(F)F)ccc1NC(=O)Nc1ccc2c(c1)OCO2	-1	2	66*	0	1	2
CC(=O)c1sc(NC(=O)c2ccc(Cl)cc2)nc1C	-1	-1	-2	1	3	-2
Cc1cccc(C(=O)O/N=C(\N)c2cccc([N+](=O)[O-])c2)c1	.	.	6	.	0	.
S=c1nc(-c2ccccc2)[nH]c2ccc(Br)cc12	1	5	53*	0	1	3
CCc1noc(C)c1C(=O)NC1CC(C)(C)Cc2c1cnn2-c1ccccc1 (centres undefined)	-1	-3	-1	1	-1	-1
COc1ccc(-c2nc(=S)c3ccc4ccccc4c3[nH]2)cc1	1.0*	6.4*	.	1	0	1
CCCC(=O)Nc1nc(-c2ccccc2)ns1	-1	0	70*	2	0	10
